Test in all cases: NCI-60 one-dose screen, 48 h (100 = growth as untreated, 0 = no growth, -100 = all killed)
Conditions in all cases: 10 µM

Assay [1] deals with HT29 colon.
Assay [2] concerns SNB-75 CNS.
In assay [3] the test system is SNB-19 CNS.
For assay [4], the system named is U251 CNS.
The subject of assay [5] is PC-3 prostate.
The subject of assay [6] is SK-MEL-5 melanoma.
In assay [7] the test system is UACC-62 melanoma.
The subject of assay [8] is LOX IMVI melanoma.
Assay [9] deals with SK-MEL-28 melanoma.
Assay [10] relates to SK-MEL-2 melanoma.
In assay [11] the test system is EKVX NSCLC.
The subject of assay [12] is SN12C renal.
In assay [13] the test system is UO-31 renal.
Assay [14] relates to TK-10 renal.
Assay [15] concerns CAKI-1 renal.
Assay [16] concerns CCRF-CEM leukemia.
The test system of assay [17] is MOLT-4 leukemia.
Assay [18] concerns SR leukemia.
Assay [19] deals with ACHN renal.
In assay [20] the test system is A498 renal.

Compounds without any hit were thinned out: in the full panel of roughly 83,000, 20% have a hit.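 Treatment: one concentration, 48 hours, 96-well format. Scoring: percent growth, with anything below 10 considered active.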 Unmarked numbers belong to inactive results. The source made the active and inactive calls.

The text below walks through data of PubChem BioAssay (NCI).

As for `O=C(N/N=C/c1ccccc1)C(Oc1ccccc1)c1ccccc1` (centres undefined), the growth is 100% in assay [1]; 83.9% in assay [2]; 94.6% in assay [3]; 106% in assay [4]; 90.6% in assay [5]; 93.5% in assay [6]. The growth is 74.9% in [7]; 90.1% in assay [8]; 93.6% in assay [9]; 120% in [10]; 80.8% in assay [11]; 96.5% in [12]. The growth in assay [13] is 76%; in assay [14], 106%; in assay [15], 85.6%; in assay [16], 93.7%; in assay [17], 101%; in assay [18], 91.8%.

As to `COc1ccc2c(c1)[n+]([O-])c(C#N)c(NC(=O)c1ccco1)[n+]2[O-]`, the growth in [1] is 101%; in assay [2] it was 110%; in [3], 95.6%; in assay [4], 98.5%; in assay [5], 179%; in [6], 79.3%. In addition, the growth is 98.2% in assay [7]; 95.1% in [8]; 120% in [9]; 101% in assay [10]; 119% in [11]; 110% in assay [12]. Also, the growth is 112% in assay [14]; 95.1% in assay [19]; 96.5% in [15]; 220% in [16]; 93.3% in assay [17]; 87.4% in assay [18].

Consider `CC12O[C@H](C[C@@H](OC(=O)c3ccccc3)[C@H]1O)n1c3ccccc3c3c4c(c5c6ccccc6n2c5c31)C(=O)NC4=O`, for which the growth in assay [1] was 78.5%; in [2] it was 45.7%; in [3] it was 101%; in assay [4], 77.1%; in [5], 42.5%; in [6] it was 48.6%. Besides, the growth in assay [7] is 55%; in assay [8], 72.7%; in assay [9], 90.4%; in assay [10] it was 54.2%; in [11], 36.4%; in [12] it was 33%. Moreover, the growth in assay [13] was -13.9% (active); in [14], 7.3% (active); in assay [19], 39.4%; in assay [20], -25.6% (active); in [16] it was 64%; in assay [17], 64.3%. For the same compound, the growth in assay [18] is 50.3%.

For the compound `CN(C)c1ccc(-c2cc(-c3cccc(NS(C)(=O)=O)c3)nc(N)c2C#N)cc1`, the growth was 8.8% (active) in [1]; -2.46% (active) in assay [2]; 43.3% in assay [3]; 20.3% in assay [4]; 10.4% in [5]; 4.17% (active) in assay [6]. Also, the growth in [7] is 47.4%; in assay [8] it was 23.7%; in [9] it was 69%; in [10], 57.2%; in assay [11], 17.3%; in assay [12] it was 37.9%. The growth in assay [13] was 11.2%; in [14] it was 42.1%; in assay [19] it was 26.1%; in [16] it was 15.9%; in assay [17] it was 24.3%; in assay [18], 9.27% (active).

On to `Clc1cccc(-c2nc(-c3cccs3)no2)c1`, for which the growth in assay [1] was 106%; in assay [2], 81.5%; in assay [3], 104%; in assay [4] it was 90.3%; in [5] it was 103%; in [6], 90.1%. Besides, the growth in assay [7] was 89.8%; in assay [8], 93.1%; in [9], 115%; in assay [10], 116%; in assay [11], 85.4%; in assay [12], 97.1%. Moreover, the growth is 74.1% in assay [13]; 110% in assay [14]; 103% in assay [15]; 93.1% in assay [20]; 78.3% in [16]; 86.3% in assay [17]. For the same compound, the growth in assay [18] was 85.7%.

Consider `CC(=O)c1cc(Cl)ccc1O`, for which the growth was 106% in assay [1]; 95.4% in assay [2]; 113% in [3]; 107% in assay [4]; 91.1% in [5]; 103% in [6]. In addition, the growth in assay [7] was 108%; in assay [8], 102%; in assay [9] it was 109%; in assay [10], 110%; in assay [11], 108%; in [12], 110%. The growth in assay [13] was 78.3%; in assay [14] it was 98.9%; in assay [15] it was 107%; in [20], 100%; in [16] it was 100%; in [17], 101%. The growth in assay [18] is 104%.

Take `COc1cc2c(cc1OCCCN1CCN(c3ncnc4ccccc34)CC1)N=CC1CCCN1C2=O` (centres undefined): the growth was 12.3% in assay [1]; -29.8% (active) in assay [2]; 12% in assay [3]; 1.3% (active) in assay [4]; -53% (active) in assay [5]; -95.7% (active) in [6]. Besides, the growth was -91.8% (active) in assay [7]; -39.4% (active) in assay [8]; -9.59% (active) in assay [9]; 6.33% (active) in assay [10]; -38.6% (active) in assay [11]; 3.4% (active) in [12]. The growth in assay [14] was -7.43% (active); in assay [19], 2.77% (active); in assay [15], -12.1% (active); in assay [16], -45.8% (active); in assay [17] it was -44.3% (active); in assay [18], -43.4% (active).

`COc1ccc(OC)c(/C=C/c2nnc(Nc3ccc(Cl)cc3)o2)c1`: the growth in assay [1] is 76.9%; in assay [2] it was 15.8%; in assay [3] it was 84.9%; in assay [4], 41.8%; in assay [5], 74.9%; in assay [6], 69.8%. Further, the growth in assay [7] is 75.8%; in [8], 67.7%; in [9] it was 92.1%; in assay [10] it was 101%; in [11], 68.1%; in assay [12], 44.9%. The growth in assay [13] is 4.98% (active); in assay [14], 39.1%; in assay [16] it was 90.1%; in assay [17], 89.7%; in assay [18], 78.9%.

As to `OCC1OC(n2cnc3c(N/N=C\c4ccccn4)ncnc32)C(O)C1O` (centres undefined), the growth in [1] was 34.5%; in assay [2], 40.3%; in assay [3] it was 34.5%; in [4], 25.1%; in [5], 21%; in assay [6], -10.1% (active). For the same compound, the growth in assay [7] was 22%; in assay [8] it was 11.2%; in [9], 38%; in [10], 58.2%; in assay [11] it was 7.34% (active); in [12], 18.9%. Besides, the growth in assay [13] is -23.5% (active); in assay [14], 42.1%; in [19] it was 11.8%; in assay [16], 16.8%; in assay [17], 21%; in assay [18], 20.3%.
